D2 PAM-1 = D2 dopamine receptor (human) potentiation | P14416 | HEK293 T-REx D2, calcium flux, EC20 dopamine potentiation | 340,000 compounds, 0.34% hits | potentiation, % at 10 µM | AID 485347;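 active = potentiation over 3 SD above the plate norm, cut at about 30% in these data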; also: 0% is about no effect
Target sequence (P14416 whole entry, looked up): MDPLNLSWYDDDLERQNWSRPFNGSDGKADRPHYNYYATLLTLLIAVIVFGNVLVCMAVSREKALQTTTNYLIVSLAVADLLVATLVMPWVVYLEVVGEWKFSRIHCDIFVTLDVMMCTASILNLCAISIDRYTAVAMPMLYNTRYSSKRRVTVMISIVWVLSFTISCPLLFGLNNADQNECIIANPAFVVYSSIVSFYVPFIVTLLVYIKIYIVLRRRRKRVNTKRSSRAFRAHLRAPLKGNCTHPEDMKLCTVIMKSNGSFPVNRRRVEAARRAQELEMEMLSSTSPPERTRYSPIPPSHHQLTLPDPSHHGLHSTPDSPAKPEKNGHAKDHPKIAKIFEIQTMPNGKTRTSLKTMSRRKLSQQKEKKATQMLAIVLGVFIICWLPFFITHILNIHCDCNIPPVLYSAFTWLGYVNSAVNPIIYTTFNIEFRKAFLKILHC
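Cells plated with tetracycline inducer and held overnight at 30 C; calcium dye loaded 30–90 min at room temperature; baseline taken, compound added and read 180 s; EC20 dopamine then added and read 180 s.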
D2 ag-1 = D2 dopamine receptor (human) agonism | 340,000 compounds, 0.53% hits | AID 485358 | activation, % at 2 µM | HEK293 T-REx D2 cells, calcium flux agonist mode;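 active = activation over 3 SD above normal in the single-dose calcium agonist read, cut at about 30% in these data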; also: 0% is about no effect
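Calcium-flux readout, 1 cycle/sec over 180 s following compound pin transfer, in inducible HEK293 Trex D2 cells (force-coupled); dopamine controls included. Positive calcium responses during this window marked compounds as potential agonists.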
D2 PAM-2 = positive allosteric modulators of human D2 dopamine receptor. 360,000 compounds, 0.23% hits. DiscoveRx D2 beta-arrestin cells, luminescence, 90 min; 100% = 57 uM dopamine signal. potentiation, % (test concentration not listed). P14416; in the data active = potentiation above about 50%
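PathHunter beta-arrestin assay in DiscoveRx D2 cells. Compounds were added with an EC20 of dopamine (50 nM final) for 90 min at 37 deg C. Luminescence was read 1 h after detection reagent, with 57 uM dopamine as the EC100 control.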
D2 ag-2 = agonists of human D2 dopamine receptor (beta-arrestin). P14416. DiscoveRx PathHunter D2 beta-arrestin, luminescence, 90 min; 100% = 57 uM dopamine signal. activation, % (test concentration not listed). 360,000 compounds, 0.084% hits. AID 624465; in the data active = activation above about 40%
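Agonist mode: compounds alone added to overnight-plated D2 PathHunter cells for 90 min at 37 C, with 57 uM final dopamine (EC100) defining full response. Beta-arrestin recruitment detected by chemiluminescent reagent, read after 1 h at ambient temperature.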
D2 antagonist = antagonizes the human D2 dopamine receptor; P14416; HEK293 TREx D2 cells, calcium flux, dopamine EC80; inhibition, % at 10 µM; 340,000 compounds, 2% hits; AID 485344; in the data active = inhibition above about 30%; inactive = below that, where a call was filed; also: 0% is about no effect
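Compounds are added to dye-loaded, induced HEK293 T-REx cells coupled to calcium release via D2; after a 3 min kinetic read an EC80 dopamine stimulus is given and fluorescence is recorded for 3 more min.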
* hit, by the source's call; u = inconclusive; x = no result shown; ! = not confirmed by another sample. Shown are actives, neighbours in structure and some others; about 2.4% of the full set was active somewhere.

SMILES	D2 PAM-1	D2 ag-1	D2 PAM-2	D2 ag-2	D2 antagonist
C=CCc1cccc(/C=N/NC(=O)C[n+]2ccccc2)c1O	-20.4	0.0	-12.3	10.2	52.7*
COc1ccccc1C(=O)Nc1ccc(N2CCN(Cc3ccccc3)CC2)cc1	4.6	3.7	-19.4	-0.5	-8.5
CCOC(=O)c1cnc(-n2nc(C)cc2C)nc1NCCc1ccccc1	-0.7	0.1	-7.8	-4.0	34.3*
C=CCC1CCCC(=O)N2CCCC12 (stereo not given)	x	x	x	-0.4	x
Cc1ccc(N=Cc2c(O)c3ccccc3n(C)c2=O)cc1	0.3	0.5	-3.8	2.3	12.4
COc1cc(/C=N/N(C)C)ccc1OC(=O)c1cccs1	41.8*	-0.7	-9.6	3.0	-13.1
CCOC(=O)c1ccccc1NC(=O)c1c(C)oc2ncnc(N3CCOCC3)c12	-8.4	x	x	x	x
O=C(Nc1cc(=O)c2ccccc2o1)N1CCCCC1	8.5	1.8	-13.2	-0.7	17.3
O=C(O)[C@H]1CCCC[C@H]1C(=O)NCCc1ccccc1	-2.9	-0.6	-1.5	-1.0	44.8*
CC(C)CC1NC(=O)N(CC(=O)NC2CCCc3ccccc32)C1=O (stereo not given)	0.8	-0.5	-4.6	-2.7	5.6
Cc1cccc([N+](=O)[O-])c1NC(=O)COC(=O)C1CC2CCCC(C1)C2=O (stereo not given)	-3.0	-0.3	-64.1	-5.0	7.4
COC(=O)COc1cccc2c(=O)n(CC(=O)N3CCCc4ccccc43)ccc12	6.7	0.0	-4.7	-4.9	30.9*
CN1C(=O)/C(=C\c2ccc(N(C)C)cc2)OC1=S	-19.7	86.3*	-3.9	-0.7	47.5*
Cc1ccccc1C(=O)NCCCNC(=O)c1ccccn1	31.0*	-1.7	0.0	-1.2	1.7
Cc1c(C(=O)NCCN2C(=O)S/C(=C\c3cccnc3)C2=O)cccc1[N+](=O)[O-]	0.6	0.2	-9.2	1.0	-2.2
O=C(NC(Cc1cn(Cc2ccccc2)cn1)C(=O)O)OCC1c2ccccc2-c2ccccc21 (stereo not given)	x	x	3.6	-3.5	x
O=C(Nc1cccc(S(=O)(=O)NC2=NCCCCC2)c1)c1cc(-c2ccncc2)nc2ccccc12	5.5	1.8	98.3*	-2.8	-3.9
CC1(C)CC(=O)c2sc(NS(=O)(=O)Cc3ccccc3)nc2C1	34.2*	-0.3	2.4	-1.4	6.0
Cn1c(=O)c2c([nH]c(=O)n2Cc2ccc(Cl)cc2Cl)n(C)c1=O	11.8	x	x	x	x
COc1cccc(Cn2c(=O)n(-c3cc(C)cc(C)c3)c(=O)c3oc4ccccc4c32)c1	-0.8	-1.1	x	x	x
CC1CCCC(C)N1C(=O)COC(=O)c1cc(-c2cccs2)nn1-c1ccccc1 (stereo not given)	-1.7	0.1	-9.3	-0.9	-7.1
Cc1cc2cc(CNC(=S)NCc3ccccc3)ccc2n1C	15.8	1.4	-3.0	2.3	44.9*
O=C(CCSCc1cnn(-c2ccccc2)c1-n1cccc1)NCc1ccc(Cl)cc1	5.5	-0.2	x	x	x
CN1CCc2c(n(CC(O)CNCc3ccccc3)c3ccccc23)C1=O (stereo not given)	-19.9	-0.9	-10.8	0.2	66.3*
CCCc1ccc(NC(=O)C2CCCN(c3cnccn3)C2)cc1 (stereo not given)	-4.4	-0.7	-11.8	-2.1	-9.2
SMILES	D2 PAM-1	D2 ag-1	D2 PAM-2	D2 ag-2	D2 antagonist
CN(C)/C=C1\C=C2C(=O)c3ccccc3N2C1=O	-6.6	95.5*	3.7	4.8	18.1
c1ccc(CCNc2cnccn2)cc1	-12.3	1.4	-10.9	7.2	37.7*
Cc1ccc2oc(C(=O)Nc3ccc(S(=O)(=O)N(C)c4ccccc4)cc3)cc(=O)c2c1	-6.2	0.3	x	x	x
CC(C)N(Cc1nc(-c2ccccc2)no1)C(=O)CCCN1C(=O)c2ccccc2C1=O	35.3*	0.7	-12.0	3.7	1.2
COc1ccc(Cl)c2sc(NC(=O)c3ccc(S(=O)(=O)N4CCOCC4)cc3)nc12	8.1	1.8	x	x	x
CCN(CC)CCOC(=O)c1ccc(Cl)cc1Cl	-14.4	-0.7	-28.9	-1.3	32.7*
CCN1CCN(C2=CC3=CC(=C(C#N)C#N)CCC3CC2)CC1 (stereo not given)	-33.0	141.8*	-11.4	3.9	79.4*
CC(NC(=O)c1cc(S(=O)(=O)N(C)C)ccc1Cl)C1CC2CCC1C2 (stereo not given)	-4.8	0.1	-1.1	-0.4	35.2*
CCc1ccc(NC(=O)CCS(=O)(=O)c2ccc3c(c2)oc(=O)n3C)cc1	2.9	0.7	x	x	x
COCC(=O)OC1CCn2c1nc1c2C(=O)C(C)=C(NC(C)=O)C1=O (stereo not given)	x	x	87.1*	u	x
COc1ccc2c(c1)c(C(O)CN1CCC(Cc3ccccc3)CC1)c(C)n2C (stereo not given)	-25.8	0.3	-19.5	-2.5	50.8*
c1ccc(-c2nnc3n2N=C(c2ccc4c(c2)OCO4)CS3)nc1	-12.1	-1.1	-22.8	-3.2	-3.1
CC(C)(C)OC(=O)N1CCNc2ccccc2C1	-4.1	1.2	-36.3	-4.3	30.5*
C=CCN1CCc2c(cc(O)c(O)c2Br)[C@@H](c2ccccc2)C1	x	x	65.6*	59.3*	x
OCCSc1ncnc2c1oc1ccccc12	5.5	0.8	-20.9	-2.2	6.8
CC(C)OC(=O)c1c(NC(=O)CCC(=O)O)sc2c1CCCCC2	7.0	0.6	-10.1	-1.5	2.9
CCOc1ccc(N2C(=O)CC(NC3CCCCNC3=O)C2=O)cc1 (stereo not given)	-6.1	-0.3	-10.6	-2.6	45.3*
CCN(CC)CCNC(=O)c1cn(-c2ccccc2)nc1-c1cccs1	-23.9	0.8	-16.9	-1.0	36.8*
CCOC(=O)N1CCc2c(sc3c2c(=O)n(Cc2ccccc2)c(=O)n3CC(=O)Nc2ccc(F)cc2)C1	19.6	0.5	x	x	x
Cc1cccc(C)c1Nc1nnc(SCC(=O)NC2CCS(=O)(=O)C2)s1 (stereo not given)	-13.0	0.7	5.6	3.3	26.9
Cc1cc(C)c2sc(NNC(=O)C3COc4ccccc4O3)nc2c1 (stereo not given)	-2.6	-0.8	-6.4	-4.0	32.5*
O=C(c1ccco1)N1CCN=C1SCc1ccccc1Cl	-3.4	0.6	-6.6	-0.9	-30.4
Cn1c(=O)n(C)c2cc(N3CCCCC3)c(NC(=O)c3c(F)cccc3F)cc21	1.8	-1.1	x	x	x
O=S(=O)(Nc1ccc(-c2ccc(N3CCCCCC3)nn2)cc1)c1ccc(C(F)(F)F)cc1	4.4	0.5	x	x	x
CCOC(=O)C(c1ccccc1)C(Nc1cc(C(F)(F)F)cc(C(F)(F)F)c1)c1ccccn1 (stereo not given)	-2.9	0.3	-3.3	0.2	12.2
CCOC(=O)N1CCN(C(=O)CN2C(=O)COc3ccc(C)cc32)CC1	-5.7	-0.6	-6.6	0.5	37.5*
N#C/C(=C\c1c(N2CCCCCC2)nc2ccccn2c1=O)C(=O)NC1CCS(=O)(=O)C1 (stereo not given)	-9.7	0.3	-18.6	-0.2	-6.2
Cc1ccc(N2CCN(CCc3nc4cc(NS(C)(=O)=O)ccc4n3C)CC2)cc1	-39.0	0.2	-36.0	0.4	11.3
CC(=O)CCc1ccc(OCCCCN2CCC(Cc3ccccc3)CC2)cc1	-25.9	-0.4	-7.3	-1.2	54.2*
Cc1cccc(C)c1NC(=O)CN1C(=O)S/C(=C\c2cccn2-c2cccc(C(=O)O)c2)C1=O	-2.5	0.4	-7.6	-2.5	0.0

Assay outcomes (PubChem)
